# Screens (PubChem)
# The list is not random: actives were taken first. Their share in the collection is about 4.6%.
# Marburg entry inh = inhibitors of Marburg virus binding or cell entry; Marburg virus pseudotyped entry inhibition, cell reporter; Potency, µM (top dose mostly 37.8 µM), without a hit: at the highest dose activity change, negative = inhibition, hits mostly inhibitors; 1.8% of 300,000 active; AID 540276; calls by dose curve; tested in HEK293 cells
# VACV mCherry inh = inhibitors of vaccinia virus infection (mCherry reporter signal) | Potency, µM (titrated, usually from 36.5 µM), for inactives: top-dose activity change, negative = inhibition, most hits filed as inhibitors | AID 720579 | Vaccinia virus mCherry reporter infection, fluorescence | 0.63% of 310,000 active; calls by dose curve; tested in A549 cells; note: nearly all actives have a fitted effect of over 35% in size
# HCV inhibitor = blocks hepatitis C virus | Huh7.5.1 HCVcc-Cre infection, luciferase reporter, 44 h | Potency, µM (top dose mostly 41.8 µM), without a hit: at the highest dose activity change, negative = inhibition, most hits filed as inhibitors | 3.4% of 340,000 active | AID 651820; active = well fitted inhibition curve with a large enough effect; inconclusive = small, poorly fitted or top-dose-only effect, or another doubt; inactive = no such curve, though single readings can be large or run the other way
#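 Infectious HCV cell culture screen: compound-treated cells (1,000/well, pre-plated 4 h) are infected with HCVcc-Cre at roughly 0.5 moi and grown 44 h. Infection is quantified by luciferase signal after 15 min substrate incubation at room temperature.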
# LASV entry inh = inhibitors of Lassa virus binding or cell entry. Potency, µM (top dose mostly 37.9 µM), without a hit: at the highest dose activity change, negative = inhibition, most hits filed as inhibitors. AID 540256. 1.2% of 300,000 active. Lassa virus pseudotype entry inhibition, cell reporter; calls by dose curve; tested in HEK293 cells; note: nearly all actives have a fitted effect of over 50% in size
# Vaccinia Venus = vaccinia inhibition (Venus reporter); Vaccinia virus Venus reporter expression, fluorescence; Potency, µM (highest dose often 36.5 µM), inactives show top-dose activity change, negative = inhibition, usual class: inhibitors; 0.46% of 330,000 active; calls by dose curve; tested in A549 cells; note: nearly all actives have a fitted effect of over 30% in size
# Starred values were filed as active, the others as inactive; i = inactive; u = inconclusive; x = not tested or not shown; [ ] = another dose, or the depositor's remark. % is set by controls: 0 for no effect and ±100 for the full control effect; potency is the fitted concentration of half-maximal effect.
SMILES,Marburg entry inh,VACV mCherry inh,HCV inhibitor,LASV entry inh,Vaccinia Venus
C[C@@H]1CN(Cc2ccc3c(c2)CN(Cc2cccn2-c2ccc(Cl)cn2)CCO3)C[C@H](C)O1,x,-16%,x,x,2%
CCOc1ccccc1CNS(=O)(=O)c1cc2c(cc1C)NC(=O)CO2,x,i,x,u,-2%
Clc1ccc(OCc2nc(-c3ccccn3)no2)c(Br)c1,u,-7%,u,9.2µM*,-11%
CCOc1ccc(C2CC(=O)c3c([nH]c(C(=O)OCCOc4ccccc4)c3C)C2)cc1 (centres undefined),-1%[46.1 µM],-17%,x,u,u
COc1ccc(NC(=O)c2cnn(-c3ccccc3)c2C)cc1OC,2%,i,5%,-4%,-16%
COc1ccc(N(CC(=O)NC2CC3CCC2C3)S(=O)(=O)c2ccccc2)cc1OC (centres undefined),u,i,4%,8.9µM*,-21%
Cc1ccc(NC(=O)CC2CC2)cc1-c1ccc(C(=O)NCC2CC2)cc1,x,x,x,4µM*,x
CCCCn1c(NCc2cc(Br)ccc2O)nc2ccccc21,x,-20%,x,8%[46.1 µM],0%
CC(=O)c1c(C)[nH]c(C(=O)OCCOc2ccccc2)c1C,u,-11%,8.9µM*,u,-5%
C#CCOCCOCCOCCNc1nc(N2CCN(C(=O)CCCCCCCCCCNC(=O)[C@H](CCCCN)n3cc(C)nn3)CC2)nc(N2CCN(C(=O)CCCCCCCCCCNC(=O)[C@@H]([C@H](C)CC)n3cc(CCCCCN)nn3)CC2)n1,x,x,22µM*,x,x
CCOc1ccc(S(=O)(=O)n2cc(-c3ccc(F)cc3)c(N)n2)cc1,3%,x,u,-22%,x
COc1ccc(/C=N/NC(N)=S)cc1,9%[46.1 µM],6.3µM*,u,1%,5.6µM*
CC(NC(=O)c1ccco1)c1nc(-c2ccc(C(C)(C)C)cc2)no1 (centres undefined),u,-19%,16µM*,-24%[46.1 µM],-1%
O=C(NC(C(=O)N/N=C/c1ccncc1)c1n[nH]c(=O)c2ccccc12)c1ccccc1 (centres undefined),13%[46.1 µM],2%,13%,-12%,-12%
CCOC(=O)C1CCCN(C(=O)c2cc(COc3ccc(C)nc3)on2)C1 (centres undefined),-14%,-20%,8.9µM*,-26%,-21%
Cc1ccc(C(NC(=O)NC(C)c2ccccc2)C(Cl)(Cl)Cl)cc1F (centres undefined),u,22µM*,10µM*,u,u
O=C(N/N=C/c1ccc(C(F)(F)F)cc1)c1ccncc1,-9%,-15%,-13%,-1%,-19%
O=C(c1ccc2c(=O)n(CCc3ccccc3)c(=O)[nH]c2c1)N1CCN(c2ccccc2)CC1,10%[46.1 µM],-4%,-27%,u,-2%
Cc1ccc(S(=O)(=O)NC(Cc2ccccc2)C(=O)NN)cc1 (centres undefined),-7%,-13%,5%,u,-11%
CCOc1ccc(NS(=O)(=O)c2cc(NC(=O)c3ccc(C)cc3)ccc2Cl)cc1,u,u,7.9µM*,u,u
O=C(Nc1cccc(S(=O)(=O)C(F)F)c1)c1ccc(S(=O)(=O)N2CCCC2)cc1,u,0%,5µM*,5µM*,u
C[C@@H](C(=O)NCc1ccccc1)[C@@H]1C[C@@]1(C)[C@@H](NC(=O)OCc1ccccc1)c1ccccc1,-62%,u,u,7.3µM*,-30%
CC(C)(C)c1ccc(C(=O)NCCOc2ccccc2F)cc1,u,-12%,-3%,u,-19%
COc1cc(CCC(C)=O)ccc1OC(=O)c1c(F)cccc1Cl,u,0%[7.34 µM],11µM*,u,-2%[7.34 µM]
COc1ccccc1C=CC(=O)C=Cc1ccccc1OC,u,u,u,4.5µM*,u
SMILES,Marburg entry inh,VACV mCherry inh,HCV inhibitor,LASV entry inh,Vaccinia Venus
COC(=O)C1=C(c2ccc(-c3ccccc3)c(F)c2)C[C@@H]2CC[C@H]1N2C(=O)N1CCCC1,x,22µM*,2.8µM*,x,u
Cc1noc(C)c1CSc1ccccc1C(=O)N1CCN(c2ccccc2)CC1,-13%,-18%,-4%,10µM*,-11%
O=c1cc(N2CCCCC2)c(-c2ccccc2)nn1Cc1c(Cl)cccc1Cl,u,u,u,13µM*,u
O=C(CCCSc1nnc(SCCCC(=O)c2ccc(F)cc2)s1)c1ccc(F)cc1,u,u,10µM*,u,11µM*
Cc1noc(C)c1CSc1nc2sc(C)c(C)c2c(=O)n1C1CCCC1,12µM*,x,u,-23%,x
COc1ccc(-c2cn3nc(N4CCCC(C(=O)Nc5ccccc5OC)C4)sc3n2)cc1 (centres undefined),x,-28%,x,-3%[46.1 µM],-25%
CN(C)CCNC(=O)/C(=C/c1ccc(-c2ccc(Cl)cc2)o1)NC(=O)c1ccccc1,12µM*,-4%,10µM*,u,u
COc1cc(CNCc2cccs2)ccc1OCc1ccccc1,-84%,u,u,11%,-14%
C#CCOCCOCCOCCNc1nc(N2CCN(C(=O)CCCCCCCCCCNC(=O)[C@H]([C@@H](C)CC)n3cc(CCCCCN)nn3)CC2)nc(N2CCN(C(=O)CCCCCCCCCCNC(=O)[C@@H]([C@H](C)O)n3cc(C)nn3)CC2)n1,x,u,16%,x,11µM*
COc1ccc(-n2nc(C(=O)Nc3ccc(C(C)=O)cc3)nc2-c2ccccc2)cc1,u,-19%,x,1%[46.1 µM],-6%
Cc1cccc2cc(C#N)c(N3CCN(C)CC3)nc12,-16%,x,10µM*,-4%,x
CC(=O)c1ccc(NC(=O)CSc2nc(-c3cccc(F)c3)nc3c2c(=O)n(C)c(=O)n3C)cc1,x,-11%,x,-2%[46.1 µM],-14%
COc1cccc(CN2CCCC(C(=O)c3ccc4c(c3)OCO4)C2)c1OC (centres undefined),11µM*,-22%,-21%,-14%[46.1 µM],-9%
CCO[C@@H]1C[C@@]1(C=C[C@@H](C)[C@H](OC)c1ccccc1Br)C(=O)OC,-14%[14.2 µM],x,x,x,x
Nc1ccc(C(Cc2ccnc3ccccc23)Cc2ccnc3ccccc23)cc1,x,-14%,x,x,-11%
CCCc1cc(-c2[nH]ncc2-c2ccc(C(=O)OCC)o2)c(O)cc1O,u,u,u,-17%,u
COc1ccc(CCN(C)Cc2ccc(OC)c(OCc3ccccc3)c2)cc1OC,18µM*,x,-25%,-1%,x
Fc1ccc(-c2noc3ncnc(NCC4CCN(Cc5ccc(Cl)cc5)CC4)c23)cc1,x,-21%,x,u,-16%
COc1ccccc1NC(=S)N(Cc1ccccc1)Cc1cccs1,1.4µM*,-11%,8%,-2%,-4%
OC1CCCN(c2c3c(nc4cc(-c5cccc(F)c5)nn24)CCCC3)C1 (centres undefined),u,i,6.3µM*,u,-18%
O=C1CCCC1C(=O)Nc1ccc2ccccc2c1 (centres undefined),x,i,-20%,x,-21%
Cc1c(Cl)ccc2c(C(=O)NCCN3CCCCC3)cc(-c3ccccn3)nc12,u,i,5.6µM*,3%,-6%
COc1ccc(OC)c(CC(=O)O)c1,2%,x,12%,8%,x
CC(=O)NC(Cc1c(F)c(F)c(F)c(F)c1F)C(=O)NCC(N)C(=O)c1ccccc1 (centres undefined),x,-2%,x,x,-14%
C[C@@H]1CN(Cc2ccc3c(c2)CN(Cc2coc4ccccc4c2=O)CCO3)C[C@H](C)O1,x,-18%,x,x,-19%
NC(=O)c1nn(CC(=O)Nc2cccc(S(=O)(=O)N3CCCC3)c2)c(=O)c2ccccc12,x,x,11µM*,x,x
CCOc1ccc2nc(NC(=O)CSc3nc4c(c(=O)n(C)c(=O)n4C)n3C(C)C)sc2c1,u,-4%,u,-8%,-3%
